# Reference: the supplement of paper PMC7366291
# Structures can show the parent of a compound that is named as a salt. ± gives the standard deviation or the standard deviation of the averaged measurements.
# How the values were obtained:
# Conditions in all cases: 25 µM; exposure: 24-48 hpf
# [1] = tested on: Danio rerio Tg(wt1b:EGFP) embryo, pronephros; assay: glomerular separation, fold change vs DMSO control; higher = glomeruli further apart (abnormal)
# Summary of the method: (§1)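 Each feature value is a fold change relative to the mean of same-day DMSO-treated embryos. Embryos of the Tg(wt1b:EGFP) zebrafish line, dechorionated, received 25 μM compound in 0.5% DMSO from 24 to 48 hpf at 28.5°C, in HEPES-buffered E3 with 0.003% PTU. Distances and angles were computed by a Fiji macro from 16 manually set reference points on maximum projections of dorsal pronephros images, and values beyond 2 SD of the feature mean were removed.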
# [2] = tested on: Danio rerio Tg(wt1b:EGFP) embryo, pronephros; assay: glomerular width (mean of left and right), fold change vs DMSO control; higher = wider glomerulus
# Summary of the method: as §1
# [3] = tested on: Danio rerio Tg(wt1b:EGFP) embryo, pronephros; assay: fraction of imaged embryos annotated as normal kidney; higher = less nephrotoxic; extreme values may be limits of the assay
# Summary of the method: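 The value given is the share of embryos in each treatment scored as having a normal kidney. To obtain it, dechorionated Tg(wt1b:EGFP) zebrafish embryos were treated from 24 to 48 hpf at 28.5°C with 25 μM compound in 0.5% DMSO, in 5 mM HEPES-buffered E3 with 0.003% PTU. Pronephroi were imaged by widefield fluorescence (470 nm, 10 z-slices), and every embryo was annotated by hand from maximum projections.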
# [4] = tested on: Danio rerio Tg(wt1b:EGFP) embryo, pronephros; assay: pronephric angle neck segment to proximal convoluted tubule (mean of left and right), fold change vs DMSO control; higher = larger pronephric angle
# Summary of the method: as §1
Compound,glomerular separation [1],glomerular width [2],fraction of imaged embryos annotated as normal kidney [3],pronephric angle neck segment [4]
COc1cccc2c1C(=O)c1c(O)c3c(c(O)c1C2=O)C[C@@](O)(C(=O)CO)C[C@@H]3O[C@H]1C[C@H](N)[C@@H](O)[C@H](C)O1 [Epirubicin hydrochloride],1.93 ± 0.41,1.07 ± 0.031,0.75,0.963 ± 0.053
CC(=O)N(CC(O)CN(C(C)=O)c1c(I)c(C(=O)NCC(O)CO)c(I)c(C(=O)NCC(O)CO)c1I)c1c(I)c(C(=O)NCC(O)CO)c(I)c(C(=O)NCC(O)CO)c1I (centres undefined) [Iodixanol],0.874 ± 0.28,1.043 ± 0.0099,0.917,1 ± 0.048
CCN(CC)CCOCCOC(=O)C1(c2ccccc2)CCCC1 [Carbetapentane citrate],0.953 ± 0.34,0.949 ± 0.062,0.75,1.06 ± 0.11
CCCCC(C)(O)C/C=C/[C@H]1[C@H](O)CC(=O)[C@@H]1CCCCCCC(=O)OC (mixture of isomers) [Misoprostol],0.763 ± 0.35,0.959 ± 0.024,1,0.985 ± 0.04
CCC(NC(C)C)C(O)c1ccc(O)c(O)c1 (centres undefined) [Isoetharine mesylate salt],1.01 ± 0.56,1.074 ± 0.0074,0.75,1.01 ± 0.032
C=CCN1CCCC1CNC(=O)c1cc2nn[nH]c2cc1OC (centres undefined) [Alizapride hydrochloride],1.18 ± 0.37,0.924 ± 0.018,0.917,1.02 ± 0.049
CC(=O)Oc1cc(C(F)(F)F)ccc1C(=O)O [Triflusal],1.26 ± 0.59,0.901 ± 0.012,0.917,1.02 ± 0.031
C[C@]12CCC(=O)C=C1CC[C@@H]1[C@@H]2[C@@H](O)C[C@@]2(C)[C@H]1CC[C@]2(O)C(=O)CO [Hydrocortisone base],1.25 ± 0.65,1.16 ± 0.081,0.5,0.95 ± 0.064
Cc1c(Cl)cccc1Nc1ncccc1C(=O)O [Clonixin Lysinate],4.04 ± 1.5,0.545 ± 0.048,0,1.81 ± 0.068
COc1ccccc1N1CCN(CCCCNC(=O)c2ccc3ccccc3c2)CC1,0.691 ± 0.17,1.02 ± 0.049,0.917,0.969 ± 0.018
Cc1cc(C(C)(C)C)cc(C)c1CC1=NCCN1 [Xylometazoline hydrochloride],1.11 ± 0.42,0.948 ± 0.05,1,1 ± 0.012
CC(CN(C)C)CN1c2ccccc2CCc2ccccc21 (centres undefined) [Trimipramine maleate salt],0.996 ± 0.29,1.06 ± 0.087,0.833,0.972 ± 0.048
O=C(NCCN1CCOCC1)c1ccc(Cl)cc1 [Moclobemide],0.89 ± 0.26,1.01 ± 0.088,0.833,0.969 ± 0.011
"Cc1c(O)c(=O)n(-c2ccccc2)n1C [Antipyrine, 4-hydroxy]",1.2 ± 0.38,0.951 ± 0.064,0.583,1.03 ± 0.028
COc1c2occc2c(OC)c2c(=O)cc(C)oc12 [Khellin],0.835 ± 0.39,1 ± 0.033,1,1.03 ± 0.0013
CC[C@H](C)C(=O)O[C@H]1CCC=C2C=C[C@H](C)[C@H](CC[C@@H]3C[C@@H](O)CC(=O)O3)[C@H]21 [Mevastatin],4.87 ± 2.8,0.798 ± 0.046,0,1.73 ± 0.056
COc1ncnc(NS(=O)(=O)c2ccc(N)cc2)c1OC [Sulfadoxine],0.694 ± 0.18,0.997 ± 0.062,0.833,1.02 ± 0.066
CNCC[C@@H](Oc1cccc2ccccc12)c1cccs1 [(R)-Duloxetine hydrochloride],1.15 ± 0.49,1.046 ± 0.0076,1,0.986 ± 0.044
CN(C)CCOC(c1ccccc1)c1ccccc1 [Diphenhydramine hydrochloride],0.907 ± 0.28,1.03 ± 0.0021,0.75,0.942 ± 0.016
C[C@H](CCC(=O)O)[C@H]1CC[C@H]2[C@@H]3C(=O)C[C@@H]4CC(=O)CC[C@]4(C)[C@H]3CC(=O)[C@]12C [Dehydrocholic acid],0.9 ± 0.25,0.978 ± 0.07,0.833,0.984 ± 0.029
Nc1ccc(S(=O)(=O)c2ccc(N)cc2)cc1 [Dapsone],1.08 ± 0.44,1.04 ± 0.077,0.5,1.14 ± 0.042
CS(=O)(=O)OCCCCOS(C)(=O)=O [Busulfan],0.771 ± 0.21,0.97453 ± 0.00036,0.75,0.943 ± 0.034
C[C@]12CC[C@@H]3c4ccc(O)cc4CC[C@H]3[C@@H]1CC[C@@H]2O [Estradiol-17 beta],3.16 ± 1.2,0.812 ± 0.069,0.167,1.29 ± 0.22
CCCCc1ccc2[nH]c(NC(=O)OC)nc2c1 [Parbendazole],2.51 ± 0.79,0.5042 ± 0.0026,0,1.81 ± 0.054
CCN1CCC[C@H]1CNC(=O)c1c(OC)ccc(Br)c1OC [Remoxipride Hydrochloride],0.777 ± 0.38,1.02 ± 0.08,0.917,0.976 ± 0.032
CC(=O)SCC(Cc1ccccc1)C(=O)NCC(=O)OCc1ccccc1 (centres undefined) [Racecadotril],1.45 ± 0.84,0.819 ± 0.085,0.167,1.365 ± 0.013
